# Experimental data from PMC11006913.
# Residue numbers refer to the chain shown, from its start.
# Key:
# Test in all cases: PBM; 200 nM protein, PBS
# Settings in all cases: dsDNA, one strand shown
# NKX2-4 [1] = molecular target: T1, NKX2-4 (Homo sapiens, UniProt Q9H2Z4 175-261)
# T1 sequence: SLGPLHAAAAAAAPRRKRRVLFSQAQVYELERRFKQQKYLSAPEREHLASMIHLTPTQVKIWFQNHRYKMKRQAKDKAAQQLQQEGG
# NKX2-4 [2] = molecular target: T2, NKX2-4 (Homo sapiens, UniProt Q9H2Z4 175-261, R246Q)
# T2 sequence: T1 sequence with R72Q
# SIX6 [3] = molecular target: T3, SIX6 (Homo sapiens, UniProt O95475 114-200, L143M)
# T3 sequence: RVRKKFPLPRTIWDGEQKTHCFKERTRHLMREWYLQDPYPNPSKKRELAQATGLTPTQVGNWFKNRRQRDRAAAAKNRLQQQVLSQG
# HOXB6 [4] = molecular target: HOXB6 (Homo sapiens, UniProt P17509 132-218, K202E)
# Chain of HOXB6 (Homo sapiens, UniProt P17509 132-218, K202E) (P17509 132-218 K202E): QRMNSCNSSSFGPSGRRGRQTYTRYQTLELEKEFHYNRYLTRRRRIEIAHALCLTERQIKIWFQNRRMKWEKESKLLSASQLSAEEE
# NKX2-6 = molecular target: T4, NKX2-6 (Homo sapiens, UniProt A6NCS4 118-204, R150C)
# T4 sequence: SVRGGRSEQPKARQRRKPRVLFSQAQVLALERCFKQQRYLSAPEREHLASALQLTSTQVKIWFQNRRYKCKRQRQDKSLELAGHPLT
# HOXB6 [5] = molecular target: HOXB6 (Homo sapiens, UniProt P17509 132-218)
# Chain of HOXB6 (Homo sapiens, UniProt P17509 132-218) (P17509 132-218): as the sequence (P17509 132-218 K202E) above, with E71K counted along it
# HOXA2 [6] = molecular target: HOXA2 (Homo sapiens, UniProt O43364 129-215, R185T)
# Chain of HOXA2 (Homo sapiens, UniProt O43364 129-215, R185T) (O43364 129-215 R185T): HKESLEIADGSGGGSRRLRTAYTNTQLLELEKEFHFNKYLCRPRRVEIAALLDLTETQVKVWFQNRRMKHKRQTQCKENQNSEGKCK
# HOXA2 [7] = molecular target: HOXA2 (Homo sapiens, UniProt O43364 129-215, R185K)
# Chain of HOXA2 (Homo sapiens, UniProt O43364 129-215, R185K) (O43364 129-215 R185K): as the sequence (O43364 129-215 R185T) above, with T57K counted along it
# HOXA2 [8] = molecular target: HOXA2 (Homo sapiens, UniProt O43364 129-215, Y150S)
# Chain of HOXA2 (Homo sapiens, UniProt O43364 129-215, Y150S) (O43364 129-215 Y150S): as the sequence (O43364 129-215 R185T) above, with Y22S, T57R counted along it
# HOXA2 [9] = molecular target: HOXA2 (Homo sapiens, UniProt O43364 129-215)
# Chain of HOXA2 (Homo sapiens, UniProt O43364 129-215) (O43364 129-215): as the sequence (O43364 129-215 R185T) above, with T57R counted along it
# SIX6 [10] = molecular target: T5, SIX6 (Homo sapiens, UniProt O95475 114-200, T139Q)
# T5 sequence: T3 sequence with T26Q, M30L
# ALX3 [11] = molecular target: ALX3 (Homo sapiens, UniProt O95076 139-225, N203Q)
# Chain of ALX3 (Homo sapiens, UniProt O95076 139-225, N203Q) (O95076 139-225 N203Q): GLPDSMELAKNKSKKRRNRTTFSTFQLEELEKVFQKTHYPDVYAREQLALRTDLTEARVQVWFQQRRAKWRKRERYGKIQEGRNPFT
# ALX3 [12] = molecular target: ALX3 (Homo sapiens, UniProt O95076 139-225)
# Chain of ALX3 (Homo sapiens, UniProt O95076 139-225) (O95076 139-225): as the sequence (O95076 139-225 N203Q) above, with Q65N counted along it
# ALX3 [13] = molecular target: ALX3 (Homo sapiens, UniProt O95076 139-225, L168Q)
# Chain of ALX3 (Homo sapiens, UniProt O95076 139-225, L168Q) (O95076 139-225 L168Q): as the sequence (O95076 139-225 N203Q) above, with L30Q, Q65N counted along it
# ALX3 [14] = molecular target: ALX3 (Homo sapiens, UniProt O95076 139-225, L168V)
# Chain of ALX3 (Homo sapiens, UniProt O95076 139-225, L168V) (O95076 139-225 L168V): as the sequence (O95076 139-225 N203Q) above, with L30V, Q65N counted along it
# ALX3 [15] = molecular target: ALX3 (Homo sapiens, UniProt O95076 139-225, N203S)
# Chain of ALX3 (Homo sapiens, UniProt O95076 139-225, N203S) (O95076 139-225 N203S): as the sequence (O95076 139-225 N203Q) above, with Q65S counted along it
# HOXD13 [16] = molecular target: HOXD13 (Homo sapiens, UniProt P35453 263-343, T313R)
# Chain of HOXD13 (Homo sapiens, UniProt P35453 263-343, T313R) (P35453 263-343 T313R): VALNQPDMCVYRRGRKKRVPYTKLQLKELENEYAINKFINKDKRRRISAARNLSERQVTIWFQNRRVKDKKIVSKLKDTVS
# HOXD13 [17] = molecular target: HOXD13 (Homo sapiens, UniProt P35453 263-343)
# Chain of HOXD13 (Homo sapiens, UniProt P35453 263-343) (P35453 263-343): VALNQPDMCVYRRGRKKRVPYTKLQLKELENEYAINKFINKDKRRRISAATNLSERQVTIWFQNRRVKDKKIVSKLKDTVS
# HOXD13 [18] = molecular target: HOXD13 (Homo sapiens, UniProt P35453 263-343, T313A)
# Chain of HOXD13 (Homo sapiens, UniProt P35453 263-343, T313A) (P35453 263-343 T313A): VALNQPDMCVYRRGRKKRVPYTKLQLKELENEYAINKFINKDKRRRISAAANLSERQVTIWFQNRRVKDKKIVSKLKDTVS
# MSX2 [19] = molecular target: MSX2 (Homo sapiens, UniProt P35548 130-214)
# Chain of MSX2 (Homo sapiens, UniProt P35548 130-214) (P35548 130-214): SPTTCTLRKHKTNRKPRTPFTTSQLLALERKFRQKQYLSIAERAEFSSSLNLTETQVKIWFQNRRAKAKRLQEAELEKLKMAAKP
# MSX2 [20] = molecular target: MSX2 (Homo sapiens, UniProt P35548 130-214, F161Y)
# Chain of MSX2 (Homo sapiens, UniProt P35548 130-214, F161Y) (P35548 130-214 F161Y): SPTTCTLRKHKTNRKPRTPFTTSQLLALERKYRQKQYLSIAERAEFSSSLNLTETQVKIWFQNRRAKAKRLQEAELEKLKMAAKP
# SIX6 [21] = molecular target: T6, SIX6 (Homo sapiens, UniProt O95475 114-200, T165G)
# T6 sequence: T3 sequence with M30L, T52G
# ALX4 = ALX4 (Homo sapiens, UniProt Q9H161 200-286, Q225E)
# Chain of ALX4 (Q9H161 200-286 Q225E): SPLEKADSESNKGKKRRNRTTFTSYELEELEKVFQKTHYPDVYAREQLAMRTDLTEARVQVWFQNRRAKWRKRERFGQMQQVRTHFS
# HOXC9 = HOXC9 (Homo sapiens, UniProt P31274 178-260, R222W)
# Chain of HOXC9 (P31274 178-260 R222W): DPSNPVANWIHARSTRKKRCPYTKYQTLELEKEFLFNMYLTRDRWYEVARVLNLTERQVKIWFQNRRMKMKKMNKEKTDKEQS
sequence,measurement,setting,value
AGTTCGAG,binding signal,NKX2-4 [1],"11.3 upbm affinity estimate (log intensity, higher = more binding, comparable within an allelic series)"
same,binding signal,NKX2-4 [2],"11.6 upbm affinity estimate (log intensity, higher = more binding, comparable within an allelic series)"
AGATATCC,binding signal,SIX6 [3],"10.9 upbm affinity estimate (log intensity, higher = more binding, comparable within an allelic series)"
CGAGGCTC,binding signal,HOXB6 [4],"9.01 upbm affinity estimate (log intensity, higher = more binding, comparable within an allelic series)"
same,binding signal,NKX2-6,"9.43 upbm affinity estimate (log intensity, higher = more binding, comparable within an allelic series)"
same,binding signal,HOXB6 [5],"9.11 upbm affinity estimate (log intensity, higher = more binding, comparable within an allelic series)"
CACCCGGG,binding signal,HOXB6 [4],"9.01 upbm affinity estimate (log intensity, higher = more binding, comparable within an allelic series)"
same,binding signal,HOXA2 [6],"7.01 upbm affinity estimate (log intensity, higher = more binding, comparable within an allelic series)"
same,binding signal,HOXA2 [7],"10.3 upbm affinity estimate (log intensity, higher = more binding, comparable within an allelic series)"
same,binding signal,HOXA2 [8],"10.5 upbm affinity estimate (log intensity, higher = more binding, comparable within an allelic series)"
same,binding signal,HOXA2 [9],"7.11 upbm affinity estimate (log intensity, higher = more binding, comparable within an allelic series)"
same,binding signal,HOXB6 [5],"8.87 upbm affinity estimate (log intensity, higher = more binding, comparable within an allelic series)"
ATAGATAC,binding signal,SIX6 [3],"10.9 upbm affinity estimate (log intensity, higher = more binding, comparable within an allelic series)"
same,binding signal,SIX6 [10],"11.1 upbm affinity estimate (log intensity, higher = more binding, comparable within an allelic series)"
TACATTAA,binding signal,HOXB6 [4],"10 upbm affinity estimate (log intensity, higher = more binding, comparable within an allelic series)"
same,binding signal,ALX3 [11],"8.45 upbm affinity estimate (log intensity, higher = more binding, comparable within an allelic series)"
same,binding signal,ALX3 [12],"11 upbm affinity estimate (log intensity, higher = more binding, comparable within an allelic series)"
same,binding signal,ALX3 [13],"9.29 upbm affinity estimate (log intensity, higher = more binding, comparable within an allelic series)"
same,binding signal,ALX3 [14],"9.07 upbm affinity estimate (log intensity, higher = more binding, comparable within an allelic series)"
same,binding signal,ALX3 [15],"8.57 upbm affinity estimate (log intensity, higher = more binding, comparable within an allelic series)"
GGCCTCCC,binding signal,HOXB6 [4],"8.93 upbm affinity estimate (log intensity, higher = more binding, comparable within an allelic series)"
same,binding signal,HOXD13 [16],"9.37 upbm affinity estimate (log intensity, higher = more binding, comparable within an allelic series)"
same,binding signal,HOXD13 [17],"9.63 upbm affinity estimate (log intensity, higher = more binding, comparable within an allelic series)"
same,binding signal,HOXD13 [18],"9.7 upbm affinity estimate (log intensity, higher = more binding, comparable within an allelic series)"
same,binding signal,HOXB6 [5],"9.02 upbm affinity estimate (log intensity, higher = more binding, comparable within an allelic series)"
ATAAAAGC,binding signal,HOXB6 [4],"9.53 upbm affinity estimate (log intensity, higher = more binding, comparable within an allelic series)"
same,binding signal,MSX2 [19],"10.9 upbm affinity estimate (log intensity, higher = more binding, comparable within an allelic series)"
same,binding signal,MSX2 [20],"10.8 upbm affinity estimate (log intensity, higher = more binding, comparable within an allelic series)"
same,binding signal,HOXB6 [5],"10.3 upbm affinity estimate (log intensity, higher = more binding, comparable within an allelic series)"
CCCTGGGA,binding signal,HOXB6 [4],"8.98 upbm affinity estimate (log intensity, higher = more binding, comparable within an allelic series)"
same,binding signal,HOXB6 [5],"8.98 upbm affinity estimate (log intensity, higher = more binding, comparable within an allelic series)"
CCGGGGCA,binding signal,HOXB6 [4],"8.98 upbm affinity estimate (log intensity, higher = more binding, comparable within an allelic series)"
same,binding signal,HOXB6 [5],"8.98 upbm affinity estimate (log intensity, higher = more binding, comparable within an allelic series)"
AATACCAA,binding signal,HOXB6 [4],"9.59 upbm affinity estimate (log intensity, higher = more binding, comparable within an allelic series)"
same,binding signal,HOXB6 [5],"10.2 upbm affinity estimate (log intensity, higher = more binding, comparable within an allelic series)"
CGCAGGAG,binding signal,HOXB6 [4],"9.14 upbm affinity estimate (log intensity, higher = more binding, comparable within an allelic series)"
same,binding signal,HOXB6 [5],"8.95 upbm affinity estimate (log intensity, higher = more binding, comparable within an allelic series)"
GCCCCGCA,binding signal,HOXB6 [4],"9.01 upbm affinity estimate (log intensity, higher = more binding, comparable within an allelic series)"
same,binding signal,HOXB6 [5],"9.08 upbm affinity estimate (log intensity, higher = more binding, comparable within an allelic series)"
AGTCGCCC,binding signal,HOXB6 [4],"8.98 upbm affinity estimate (log intensity, higher = more binding, comparable within an allelic series)"
same,binding signal,HOXB6 [5],"9.09 upbm affinity estimate (log intensity, higher = more binding, comparable within an allelic series)"
CCCGGTAG,binding signal,HOXB6 [4],"9.07 upbm affinity estimate (log intensity, higher = more binding, comparable within an allelic series)"
same,binding signal,HOXB6 [5],"9.12 upbm affinity estimate (log intensity, higher = more binding, comparable within an allelic series)"
CATTAGGC,binding signal,HOXB6 [4],"9.37 upbm affinity estimate (log intensity, higher = more binding, comparable within an allelic series)"
same,binding signal,HOXB6 [5],"10.4 upbm affinity estimate (log intensity, higher = more binding, comparable within an allelic series)"
AGCCTAGG,binding signal,HOXB6 [4],"9.04 upbm affinity estimate (log intensity, higher = more binding, comparable within an allelic series)"
same,binding signal,HOXB6 [5],"9.03 upbm affinity estimate (log intensity, higher = more binding, comparable within an allelic series)"
CCGACTCC,binding signal,HOXB6 [4],"9.11 upbm affinity estimate (log intensity, higher = more binding, comparable within an allelic series)"
same,binding signal,HOXB6 [5],"9.01 upbm affinity estimate (log intensity, higher = more binding, comparable within an allelic series)"
CCGAGCGC,binding signal,HOXB6 [4],"9.06 upbm affinity estimate (log intensity, higher = more binding, comparable within an allelic series)"
same,binding signal,HOXB6 [5],"9.04 upbm affinity estimate (log intensity, higher = more binding, comparable within an allelic series)"
TGACTTAA,binding signal,HOXB6 [4],"9.69 upbm affinity estimate (log intensity, higher = more binding, comparable within an allelic series)"
same,binding signal,HOXB6 [5],"10.5 upbm affinity estimate (log intensity, higher = more binding, comparable within an allelic series)"
GCTTGCCC,binding signal,HOXB6 [4],"9.05 upbm affinity estimate (log intensity, higher = more binding, comparable within an allelic series)"
same,binding signal,HOXB6 [5],"9.1 upbm affinity estimate (log intensity, higher = more binding, comparable within an allelic series)"
ATCACATG,binding signal,HOXB6 [4],"9.52 upbm affinity estimate (log intensity, higher = more binding, comparable within an allelic series)"
same,binding signal,HOXB6 [5],"9.98 upbm affinity estimate (log intensity, higher = more binding, comparable within an allelic series)"
GGCGGCAC,binding signal,HOXB6 [4],"9.08 upbm affinity estimate (log intensity, higher = more binding, comparable within an allelic series)"
same,binding signal,HOXB6 [5],"9.21 upbm affinity estimate (log intensity, higher = more binding, comparable within an allelic series)"
GGCGTGGA,binding signal,HOXB6 [4],"9.09 upbm affinity estimate (log intensity, higher = more binding, comparable within an allelic series)"
same,binding signal,HOXB6 [5],"9.03 upbm affinity estimate (log intensity, higher = more binding, comparable within an allelic series)"
AGACACCA,binding signal,SIX6 [21],"10.5 upbm affinity estimate (log intensity, higher = more binding, comparable within an allelic series)"
CCGGCGCA,binding signal,HOXB6 [4],"9.01 upbm affinity estimate (log intensity, higher = more binding, comparable within an allelic series)"
same,binding signal,HOXB6 [5],"9.07 upbm affinity estimate (log intensity, higher = more binding, comparable within an allelic series)"
CGGTGTGC,binding signal,HOXB6 [4],"9.02 upbm affinity estimate (log intensity, higher = more binding, comparable within an allelic series)"
same,binding signal,HOXB6 [5],"8.92 upbm affinity estimate (log intensity, higher = more binding, comparable within an allelic series)"
AATAAAAG,binding signal,ALX4,"10.4 upbm affinity estimate (log intensity, higher = more binding, comparable within an allelic series)"
same,binding signal,HOXC9,"11 upbm affinity estimate (log intensity, higher = more binding, comparable within an allelic series)"
CGTTGCCC,binding signal,HOXB6 [4],"9.13 upbm affinity estimate (log intensity, higher = more binding, comparable within an allelic series)"
same,binding signal,HOXB6 [5],"9.12 upbm affinity estimate (log intensity, higher = more binding, comparable within an allelic series)"
GCCGCCCA,binding signal,HOXB6 [4],"8.98 upbm affinity estimate (log intensity, higher = more binding, comparable within an allelic series)"
same,binding signal,HOXB6 [5],"8.99 upbm affinity estimate (log intensity, higher = more binding, comparable within an allelic series)"
AATAAATC,binding signal,ALX4,"10.8 upbm affinity estimate (log intensity, higher = more binding, comparable within an allelic series)"
ACGCCGCG,binding signal,HOXB6 [4],"9.12 upbm affinity estimate (log intensity, higher = more binding, comparable within an allelic series)"
same,binding signal,HOXB6 [5],"9.15 upbm affinity estimate (log intensity, higher = more binding, comparable within an allelic series)"
ACTATTCA,binding signal,HOXB6 [4],"9.59 upbm affinity estimate (log intensity, higher = more binding, comparable within an allelic series)"
same,binding signal,HOXB6 [5],"10.2 upbm affinity estimate (log intensity, higher = more binding, comparable within an allelic series)"
CGCACACC,binding signal,HOXB6 [4],"9.16 upbm affinity estimate (log intensity, higher = more binding, comparable within an allelic series)"
same,binding signal,HOXB6 [5],"9.11 upbm affinity estimate (log intensity, higher = more binding, comparable within an allelic series)"
